Consider eight compounds from PubChem BioAssay AID602433 (Southern Research Specialized Biocontainment Screening …, 2012).

Potency and affinity values are given separately. Inconclusive results are not listed. Active and inactive are the calls of the source. The rule behind the calls is not given here.

The assay can be described thus: THP-1 cell cytotoxicity, cytotoxicity control, set 6 (AID 602433). Particulars: THP-1 cell viability, cytotoxicity CC50; series mostly up to 100 µM; viability: at the top concentration.
One may read the viability as the share of living cells, or the viability signal relative to a control. In the case of `O=C(c1ccc(CNc2c(N3CCCC3)c(=O)c2=O)cc1)N1CCN(c2ccccc2)CC1`, the “viability” value was 99.7% (inactive).

Turning to `CC(C)CCNC(=O)CSc1nc2c(c(=O)[nH]1)CCCCC2`, the “viability” value is 96% (inactive).

As to `O=C(c1ccc(CNc2c(N3CCOCC3)c(=O)c2=O)cc1)N1CCN(c2ccccc2)CC1`, the “viability” value is 92.5% (inactive).

For `COC(=O)C(Cc1ccccc1)NC(=O)CSc1nc2ccccc2c(=O)[nH]1` (stereo not drawn), the “viability” value was 81.6% (inactive).

In the case of `O=C(NCc1ccc(C(=O)N2CCN(c3ccccc3)CC2)cc1)NC1CCCCC1`, the “viability” value was 82.6% (inactive).

For `O=C(CSc1nc2c(c(=O)[nH]1)CCC2)NC1CCCCC1`, the “viability” value is 98.8% (inactive).

Consider `O=C(CSc1nc2c(c(=O)[nH]1)CCCC2)NC1CCCCC1`, for which the “viability” value is 94.3% (inactive).

Regarding `O=C(c1ccc(CNc2c(N3CCCC3)c(=O)c2=O)cc1)N1CCC(c2ccccc2)CC1`, the “viability” value was 99.5% (inactive).
